# High-throughput results deposited in PubChem by The Scripps Research Institute Molecular Screening Center.
# A selection: hits, their analogues and other compounds. The true share with any hit is near 2.4%.
# CHO-K1 Ca ag: counter-screen for M1 agonists: effect in parental CHO-K1 cells; actives 0.48% (n = 360,000); Fluo-8 calcium fluorescence; scaled to maximal ATP response, vehicle zero; AID 602248; activation, % at 3 µM; in the data active means activation above about 15%;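 further: untransfected CHO-K1 host cells lacking M1 receptor as counterscreen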
# CHRM1 antagonist: human CHRM1 antagonism. CHO-K1 hM1, Fluo-8 calcium fluorescence, ACh EC80 antagonist. inhibition, % at 3 µM. P11229. AID 588852. actives 1.3% (n = 360,000);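 active means percent inhibition above its own plate's cutoff, namely the mean of that plate's compound wells plus 3 SD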;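 further: peak over basal fluorescence ratio during 140 s after agonist addition; 0% = ACh EC80 plus DMSO and 100% = DMSO alone without agonist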
# Target sequence (P11229 whole entry, looked up): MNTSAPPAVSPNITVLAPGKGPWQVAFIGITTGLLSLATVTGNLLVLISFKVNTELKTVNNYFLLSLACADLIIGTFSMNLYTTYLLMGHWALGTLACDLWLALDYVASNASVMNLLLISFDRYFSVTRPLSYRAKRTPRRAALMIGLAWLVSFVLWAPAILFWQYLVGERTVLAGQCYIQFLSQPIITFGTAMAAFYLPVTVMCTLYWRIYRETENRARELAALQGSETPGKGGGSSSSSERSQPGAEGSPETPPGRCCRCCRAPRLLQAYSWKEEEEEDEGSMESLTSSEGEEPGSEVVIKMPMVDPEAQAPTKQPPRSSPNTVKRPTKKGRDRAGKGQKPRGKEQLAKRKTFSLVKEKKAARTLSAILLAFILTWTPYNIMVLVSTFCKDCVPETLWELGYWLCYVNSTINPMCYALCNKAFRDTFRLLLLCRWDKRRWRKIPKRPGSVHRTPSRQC
# CHRM1 PAM: human CHRM1 positive allosteric modulation | CHO-K1 hM1, Fluo-8 calcium fluorescence, ACh EC20; 0% = ACh EC20, 100% = maximal ACh | activation, % at 3 µM | actives 0.088% (n = 360,000) | AID 588819; in the data active means activation above about 19%, passing the limit was not always enough
# CHRM1 agonist: activates human CHRM1 receptor; P11229; CHO-K1 hM1, Fluo-8 calcium fluorescence, agonist mode; 0% DMSO, 100% acetylcholine EC100; activation, % at 3 µM; actives 0.33% (n = 360,000); AID 588814;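 active means activation above the run's mean compound activation plus 3 SD, cut at about 16% in these data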;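 further: peak over basal fluorescence ratio within a 140 s kinetic read after compound addition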
# CHO-K1 Ca PAM: nonselective activator or artifact in parental CHO-K1 calcium assay; ATP EC20, Fluo-8 calcium fluorescence; 0% at ATP EC20, 100% at ATP max; activation, % at 3 µM; actives 0.02% (n = 360,000);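 active means activation above the run cutoff, the mean activation of all test compounds plus 3 SD, cut at about 40% in these data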;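 further: peak over basal fluorescence ratio in a 140 s read after ATP addition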
# CHO-K1 Ca antag: nonselective inhibitor or artifact in parental CHO-K1 cells; ATP-induced calcium, Fluo-8 fluorescence; inhibition, % at 3 µM; actives 0.6% (n = 360,000);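 active means inhibition above a per-plate cutoff, the plate's mean sample inhibition plus 3 SD, cut at about 24% in these data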;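 further: 0% = DMSO plus EC80 ATP and 100% = DMSO alone without ATP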
# Active calls of the source: *.
SMILES,CHO-K1 Ca ag,CHRM1 antagonist,CHRM1 PAM,CHRM1 agonist,CHO-K1 Ca PAM,CHO-K1 Ca antag
O=C(Cc1ccccc1)Nc1scc(-c2ccccc2)c1C(=O)N1CCOCC1,1,-11,9,-1,23,-11
COc1ccc(S(=O)(=O)Nc2ccc3c(c2)C(=O)N([C@H](C)CO)C[C@H](C)[C@@H](CN(C)C(=O)Nc2c(C)noc2C)OCCCC[C@H](C)O3)cc1,1,2,-29,40*,22,-17
COc1cccc(N2CCN(C(=O)CCNS(=O)(=O)c3ccc(F)c(F)c3)CC2)c1,0,9,8,1,-11,10
Cc1ccc(S(=O)(=O)NC(=O)C2(C)CCN2C(=O)Cc2ccc(-c3ccccc3)cc2)cc1 (stereo not drawn),0,-1,-1,-2,18,-3
CC1(C(=O)NS(=O)(=O)C2CC2)CCCN(C(=O)C2(c3ccc(Cl)cc3)CCCC2)C1 (stereo not drawn),0,-5,6,-2,15,-6
CCN1C(=O)/C(=C\N2CCCCCC2)SC1=S,1,99*,-23,-4,-9,10
COc1ccccc1S(=O)(=O)N(C)C[C@@H]1Oc2ncc(-c3ccc(C)cc3)cc2C(=O)N([C@H](C)CO)C[C@@H]1C,-1,-17,16,0,7,0
COc1ccc(S(=O)(=O)NC2CCSc3ccccc32)cc1OC (stereo not drawn),5,-8,4,-1,7,-9
COc1cccc(CNC23CC4CC(CC(C4)C2)C3)c1OCc1ccccc1,2,-10,3,2,-2,2
COc1ccc(C2=NOC(Cn3c(Cc4ccc(Cl)cc4)nc4c3c(=O)n(C)c(=O)n4C)C2)cc1 (stereo not drawn),0,31*,-9,0,-7,4
O=C(Nc1ccc(OC(F)F)c(Cl)c1)Nc1ccc2c(c1)OCO2,8,17,-6,1,4,27*
CN1CCN(CCCNC(=O)c2cc3c(=O)n(C)c4ccccc4c3s2)CC1,0,20,-14,-8,-7,29*
Cc1ccc(-n2c3nc(=O)[nH]c(=O)c-3cc3cc([N+](=O)[O-])ccc32)cc1C,0,30*,-28,-10,11,-1
CSc1ccc(CN2CCN(C3CCCC3)C(CCO)C2)cc1 (stereo not drawn),1,60*,-26,-9,19,-20
O=c1c2ccccc2ncn1-c1ccc([N+](=O)[O-])cc1[N+](=O)[O-],19*,2,-8,6,-20,2
COC(=O)c1cc(S(=O)(=O)N2CCN(c3ccc(F)cc3)CC2)cn1C,20*,0,0,0,21,5
COc1ccc(/C=N/Nc2nc(-c3cccnc3)nc3ccccc23)cc1OC,5,26,-16,0,1,2
CCN1CCN(C(=O)c2cc(-c3ccc(Cl)s3)nc3ccccc23)CC1,19*,12,0,2,-8,12
COc1ccc(NC(=O)COC(=O)c2cc3c(s2)CCC3)cc1,0,8,-5,-5,1,0
O=S(=O)(NCCCc1ccccc1)c1ccccc1,1,-5,4,-6,7,-6
CCN(CC)CCCn1c2c(c(SCC(=O)Nc3cc(OC)cc(OC)c3)nc1=O)CCC2,3,29*,-16,-8,-20,-1
Cc1cccc(OCC(=O)OCC(=O)Nc2sccc2C(N)=O)c1,20*,24,-13,4,-17,8
Cc1nc(C(=O)N2CCCC(C(=O)c3cccc(OC(C)C)c3)C2)cs1 (stereo not drawn),4,-4,6,0,1,1
CC(C)(C)OC(=O)NCCc1nnc(SCC(=O)Nc2ccc(Br)cc2)o1,29*,2,1,5,-1,3
CC(=O)n1cc(C2CC(=O)OC3=C2CC(=O)C(C)(C)C3)c2ccccc21 (stereo not drawn),0,-8,4,0,23,-2
SMILES,CHO-K1 Ca ag,CHRM1 antagonist,CHRM1 PAM,CHRM1 agonist,CHO-K1 Ca PAM,CHO-K1 Ca antag
OCC1(Cc2ccccc2)CCN(C2CCN(c3ccccc3F)CC2)CC1,12,35*,-21,-3,9,-2
Cc1ccc(NC(=O)CN2CCc3cc4c(cc3C2C)OCCCO4)cc1 (stereo not drawn),5,53*,-22,-4,1,-1
COc1ccc(C(=O)NC(C)CCc2ccccc2)c(O)c1 (stereo not drawn),4,0,0,-2,-8,-3
Cc1ccc(CNC(=S)Nc2ccc3c(c2)c(=O)n(C)n3Cc2cccc(C(F)(F)F)c2)cc1,1,7,-8,-4,9,-3
CCCOc1ccc(OCCN2CCCC(C)C2)cc1 (stereo not drawn),1,28*,-23,-7,23,-13
CCOC(=O)CSc1nnc(CNc2ccc(Cl)cc2)n1Cc1ccccc1,7,24,-7,3,0,12
O=[N+]([O-])c1cccc(CN2CCCCCC2)c1,0,-9,8,-9,6,-4
CCN(CC)S(=O)(=O)c1cccc(C(=O)NC(C(=O)NNC(=O)c2ccccc2F)C(C)C)c1 (stereo not drawn),0,-8,13,-4,11,-18
CC(=O)c1ccc(NC(=S)NCCc2cccc(Cl)c2)cc1,15*,30,-14,15,-15,6
CCNC(=O)C/C(C)=N/NC(=O)C12CC3CC(CC(C3)C1)C2,0,-2,7,-1,-7,24*
COc1ccc(-c2nnc(SCC(=O)Nc3ccccc3)n2C)cc1,-1,13*,-14,-8,-7,12
CC(C)Oc1cccc(C(=O)C2CCCN(Cc3cnc(N4CCCC4)s3)C2)c1 (stereo not drawn),3,2,-12,-14,19,-1
CCOc1cccc(-c2c(C(=O)N/N=C/c3ccsc3)nnn2-c2nonc2N)c1,2,-5,16,19*,19,-12
O=C(/C(N=Nc1cccc(C(F)(F)F)c1)=C(/O)c1cccs1)C(F)(F)F,16*,-7,9,1,21,2
COc1ccc(C2CC(c3cccs3)=NN2C(=O)CSc2nc(=O)n3cc(C)ccc3n2)cc1 (stereo not drawn),2,0,-8,1,26,-7
CC1=C([N+](=O)[O-])C(c2ccc3c(c2)OCO3)N(C)C(=O)N1C (stereo not drawn),1,-8,8,-3,20,-15
COc1ccccc1-c1cnc(C(O)c2ccc(Cl)cc2)[nH]1 (stereo not drawn),1,-6,0,2,-1,10
CC(C)(C)NC(=O)c1nc2ccccc2s1,0,9,-7,-3,-5,7
O=C1CN(S(=O)(=O)c2ccc(F)cc2)c2ccccc2N1,0,-11,21,1,-9,28*
